Reference: PubChem BioAssay (EPA / NIEHS)
Several values for one entry are separate records, joined by “and”; a condition that tells them apart may be missing. Equal entries are not always repeated. Inconclusive results are not listed. Some compounds were tested as several samples or in several runs, with calls that do not always agree. Activity calls are given as the source filed them. The calls were made as follows: active = hit-call score of the fitted dose curve at least 0.9, where 1 is the maximum; inconclusive = response in the unintended direction; inactive = score below 0.9.

target: human Peroxisome Proliferator-activated Receptor alpha (PPARa), PPARA (gene 5465) (UniProt Q07869); assay: NVS_NR_hPPARa: NovaScreen (NVS) Nuclear Receptor Binding Assay for human Peroxisome Proliferator-activated Receptor alpha (PPARa) (AID 2283359);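 also: activity means loss of TR-FRET signal versus DMSO baseline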
Summary of the method: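 TR-FRET signal measured at 1 h post-dosing; loss-of-signal versus DMSO negative control taken as activity. Extracted gene-protein, cell-free format. Initial single-point duplicates at 25 uM, then concentration-response retests.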

Sequence of human Peroxisome Proliferator-activated Receptor alpha (PPARa), PPARA (gene 5465) (Q07869 whole entry, looked up): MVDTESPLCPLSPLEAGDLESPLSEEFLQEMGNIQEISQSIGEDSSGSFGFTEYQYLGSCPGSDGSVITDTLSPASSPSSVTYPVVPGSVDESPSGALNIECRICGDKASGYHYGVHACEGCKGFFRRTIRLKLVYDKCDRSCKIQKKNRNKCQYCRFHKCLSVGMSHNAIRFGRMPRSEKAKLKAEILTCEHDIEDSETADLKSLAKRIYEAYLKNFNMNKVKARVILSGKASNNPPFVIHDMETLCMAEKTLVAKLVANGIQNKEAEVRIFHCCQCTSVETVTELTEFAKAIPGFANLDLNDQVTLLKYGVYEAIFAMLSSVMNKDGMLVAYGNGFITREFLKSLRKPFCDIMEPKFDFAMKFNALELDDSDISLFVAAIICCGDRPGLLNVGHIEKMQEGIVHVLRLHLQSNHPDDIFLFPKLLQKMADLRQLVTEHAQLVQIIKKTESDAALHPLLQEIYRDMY

outcome, inactive:
O=CCCCC=O
O=C(O)c1ccccc1C(=O)OCc1ccccc1
C[C@]12CC[C@@H]3c4ccc(O)cc4CC[C@H]3[C@@H]1CCC2=O
Clc1cc(Cl)c2c(c1)N=C1CCCCCN1C2
CCCCOC(=O)c1ccc(O)cc1
CCCCCCCCOc1ccc(C(=O)c2ccccc2)c(O)c1
CCCCCCCCCC(=O)O
CCCCCCCCCCCO
Cc1c2ccccc2c(C)c2c1ccc1ccccc12
CC/C(=C(/CC)c1ccc(O)cc1)c1ccc(O)cc1
OC12N=C(c3ccccc3)SC1Cc1cc(Cl)ccc12 (configuration not stated)
C[C@]12CC[C@@H]3c4ccc(O)cc4CC[C@H]3[C@@H]1CC[C@H]2O

AC50, active:
CC(C)(c1cc(Br)c(O)c(Br)c1)c1cc(Br)c(O)c(Br)c1 8.19 µM
CCCCCCCCOC(=O)c1cc(O)c(O)c(O)c1 19 µM
O=C(O)Cc1cc(I)c(Oc2ccc(O)c(I)c2)c(I)c1 46.3 µM
CN(C)c1ccc(C(=C2C=CC(=[N+](C)C)C=C2)c2ccc(N(C)C)cc2)cc1 14.7 µM
NCc1cccc(C2CCN(C(=O)c3ccc(C#Cc4ccccc4F)o3)CC2)c1 40.8 µM

target: Retinoic acid receptor alpha (Homo sapiens) (UniProt P10276); assay: NVS_NR_hRARa_Agonist: NovaScreen (NVS) Nuclear Receptor Binding Assay for human Retinoic Acid Alpha Receptor Agonism (RAR) (AID 2283361)
Summary of the method: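 TR-FRET signal, 2 h post-dosing; cell-free extracted protein; DMSO = baseline, positive fitting direction; 25 uM single-point duplicate, then concentration series for actives.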

Sequence of Retinoic acid receptor alpha (Homo sapiens) (P10276 whole entry, looked up): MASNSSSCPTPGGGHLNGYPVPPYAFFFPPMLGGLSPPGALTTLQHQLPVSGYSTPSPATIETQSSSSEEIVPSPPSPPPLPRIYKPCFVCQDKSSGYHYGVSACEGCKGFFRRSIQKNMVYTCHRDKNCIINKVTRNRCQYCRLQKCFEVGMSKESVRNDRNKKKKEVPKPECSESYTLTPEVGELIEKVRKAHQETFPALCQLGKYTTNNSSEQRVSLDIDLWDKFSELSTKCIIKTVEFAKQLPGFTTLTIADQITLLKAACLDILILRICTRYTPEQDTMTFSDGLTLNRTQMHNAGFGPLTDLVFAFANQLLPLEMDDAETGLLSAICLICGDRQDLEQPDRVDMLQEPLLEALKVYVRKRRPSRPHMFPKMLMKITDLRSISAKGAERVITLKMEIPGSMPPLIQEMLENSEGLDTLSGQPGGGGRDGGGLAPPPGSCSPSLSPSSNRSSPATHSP

outcome, inactive:
CC[C@@H]1C[C@H](N(Cc2cc(C(F)(F)F)cc(C(F)(F)F)c2)C(C)=O)c2cc(C(F)(F)F)ccc2N1C(=O)OC(C)C
CCO[Si](CCCNC(N)=O)(OCC)OCC
CCN(CC)C(=O)c1cc(S(=O)(=O)Cc2ccccc2)c(N2CCC(c3ccccc3)CC2)cc1N(CC)CCN(C)C
c1ccc2ccccc2c1
O=c1c(-c2ccc(O)cc2)coc2cc(O)cc(O)c12
O=C(OCCCCCCOC(=O)c1ccccc1)c1ccccc1

target: Glucocorticoid receptor (Homo sapiens) (UniProt P04150); assay: NVS_NR_hGR: NovaScreen (NVS) Nuclear Receptor Binding Assay for human Glucocorticoid Receptor (GR) (AID 2283363);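 as to AC50: activity is loss of specific radioligand binding signal relative to DMSO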
Summary of the method: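 Filter scintillation readout of tritiated/iodinated radioligand displaced by test chemical; cell-free extracted protein; 16 h. DMSO = negative control/baseline. Duplicate single-point 25 uM screen, then concentration-response on actives.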

Sequence of Glucocorticoid receptor (Homo sapiens) (P04150 whole entry, looked up): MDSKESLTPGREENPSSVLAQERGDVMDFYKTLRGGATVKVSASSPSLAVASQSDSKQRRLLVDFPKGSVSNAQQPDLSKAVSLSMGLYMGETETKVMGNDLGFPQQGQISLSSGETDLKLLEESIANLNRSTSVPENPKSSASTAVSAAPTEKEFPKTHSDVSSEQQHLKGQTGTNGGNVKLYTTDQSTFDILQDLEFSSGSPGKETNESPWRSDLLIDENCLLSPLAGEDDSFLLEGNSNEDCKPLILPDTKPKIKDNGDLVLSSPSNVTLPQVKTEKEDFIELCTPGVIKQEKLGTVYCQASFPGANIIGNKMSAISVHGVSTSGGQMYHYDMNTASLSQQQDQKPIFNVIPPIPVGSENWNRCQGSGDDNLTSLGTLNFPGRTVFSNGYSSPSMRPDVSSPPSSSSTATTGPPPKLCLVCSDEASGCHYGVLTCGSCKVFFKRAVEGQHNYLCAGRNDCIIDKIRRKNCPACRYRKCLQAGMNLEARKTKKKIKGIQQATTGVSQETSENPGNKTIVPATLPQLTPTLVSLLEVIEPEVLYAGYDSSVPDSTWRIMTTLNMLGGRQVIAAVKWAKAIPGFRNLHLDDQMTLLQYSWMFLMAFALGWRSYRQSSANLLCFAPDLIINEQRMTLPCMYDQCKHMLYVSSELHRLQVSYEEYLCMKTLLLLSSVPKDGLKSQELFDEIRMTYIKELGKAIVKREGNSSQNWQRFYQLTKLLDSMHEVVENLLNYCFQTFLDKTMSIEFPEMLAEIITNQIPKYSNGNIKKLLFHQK

AC50, active:
CC(C)(c1cc(Br)c(O)c(Br)c1)c1cc(Br)c(O)c(Br)c1 4.97 µM
CCCCCCCCOC(=O)c1cc(O)c(O)c(O)c1 1.14 µM
CCN(CC)C(=O)c1cc(S(=O)(=O)Cc2ccccc2)c(N2CCC(c3ccccc3)CC2)cc1N(CC)CCN(C)C 14.2 µM
O=C(O)Cc1cc(I)c(Oc2ccc(O)c(I)c2)c(I)c1 561 nM [middle of 4 runs]
CN(C)c1ccc(C(=C2C=CC(=[N+](C)C)C=C2)c2ccc(N(C)C)cc2)cc1 1.87 µM
Cc1c2ccccc2c(C)c2c1ccc1ccccc12 15.3 µM
CC/C(=C(/CC)c1ccc(O)cc1)c1ccc(O)cc1 177 nM and 162 nM and 1.27 µM
O=C(O)c1ccccc1-n1cc(C(=O)O)c(=O)c2cc(Nc3c(F)cc(F)cc3Cl)c(Cl)cc21 25 µM
NCc1cccc(C2CCN(C(=O)c3ccc(C#Cc4ccccc4F)o3)CC2)c1 7.56 µM
C[C@]12CC[C@@H]3c4ccc(O)cc4CC[C@H]3[C@@H]1CC[C@H]2O 374 nM and 448 nM and 261 nM

outcome, inactive:
CC[C@@H]1C[C@H](N(Cc2cc(C(F)(F)F)cc(C(F)(F)F)c2)C(C)=O)c2cc(C(F)(F)F)ccc2N1C(=O)OC(C)C
CCCCOC(=O)c1ccc(O)cc1
CC(C)(O)c1ccc(CNC(=O)c2cccnc2Oc2ccc3nonc3c2)cc1
C[C@]12CC[C@@H]3c4ccc(O)cc4CC[C@H]3[C@@H]1CC[C@H]2O

target: Nuclear receptor subfamily 1 group I member 2 (Homo sapiens) (UniProt O75469); assay: NVS_NR_hPXR: NovaScreen (NVS) Nuclear Receptor Binding Assay for human Pregnane X Receptor (PXR) (AID 2283365);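 also: a drop in FRET signal versus DMSO baseline means the compound binds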
Summary of the method: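 Human PXR binding measured by TR-FRET in a cell-free format, 2 h exposure. Single-concentration duplicates at 25 uM preceded concentration-response retests of actives; endpoint fitted positively relative to DMSO, loss of signal indicating binding.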

Sequence of Nuclear receptor subfamily 1 group I member 2 (Homo sapiens) (O75469 whole entry, looked up): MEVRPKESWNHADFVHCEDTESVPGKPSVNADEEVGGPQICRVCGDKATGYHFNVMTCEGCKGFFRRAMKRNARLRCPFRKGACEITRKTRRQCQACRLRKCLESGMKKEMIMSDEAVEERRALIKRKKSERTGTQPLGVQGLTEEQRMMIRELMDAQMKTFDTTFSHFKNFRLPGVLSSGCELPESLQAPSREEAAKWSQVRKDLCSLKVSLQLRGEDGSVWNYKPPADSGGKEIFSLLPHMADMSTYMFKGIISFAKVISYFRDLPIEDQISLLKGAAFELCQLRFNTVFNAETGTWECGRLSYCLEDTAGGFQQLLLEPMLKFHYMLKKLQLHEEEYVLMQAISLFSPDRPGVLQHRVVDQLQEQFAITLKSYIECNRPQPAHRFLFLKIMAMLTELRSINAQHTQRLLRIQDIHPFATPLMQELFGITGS

outcome, inactive:
O=CCCCC=O
O=C1CCC(C2CCCCC2)CC1
O=C(O)Cc1cc(I)c(Oc2ccc(O)c(I)c2)c(I)c1
CCCCOC(=O)c1ccc(O)cc1
O=c1c(-c2ccc(O)cc2)coc2cc(O)cc(O)c12
C[C@]12CC[C@@H]3c4ccc(O)cc4CC[C@H]3[C@@H]1CC[C@H]2O

AC50, active:
CCN(CC)C(=O)c1cc(S(=O)(=O)Cc2ccccc2)c(N2CCC(c3ccccc3)CC2)cc1N(CC)CCN(C)C 15.4 µM
CN(C)c1ccc(C(=C2C=CC(=[N+](C)C)C=C2)c2ccc(N(C)C)cc2)cc1 6.47 µM
NCc1cccc(C2CCN(C(=O)c3ccc(C#Cc4ccccc4F)o3)CC2)c1 7.85 µM

target: rat Androgen Receptor (AR), Ar (gene 24208) (UniProt P15207); assay: NVS_NR_rAR: NovaScreen (NVS) Nuclear Receptor Binding Assay for rat Androgen Receptor (AR) (AID 2283366)
Summary of the method: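 Actives from a duplicate single-concentration (25 uM) primary run went on to concentration series. Displacement of radioligand was counted by filtration and scintillation, 18 h post-dose, using prostate extracts from testosterone-pretreated rats, with DMSO as baseline.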

Sequence of rat Androgen Receptor (AR), Ar (gene 24208) (P15207 whole entry, looked up): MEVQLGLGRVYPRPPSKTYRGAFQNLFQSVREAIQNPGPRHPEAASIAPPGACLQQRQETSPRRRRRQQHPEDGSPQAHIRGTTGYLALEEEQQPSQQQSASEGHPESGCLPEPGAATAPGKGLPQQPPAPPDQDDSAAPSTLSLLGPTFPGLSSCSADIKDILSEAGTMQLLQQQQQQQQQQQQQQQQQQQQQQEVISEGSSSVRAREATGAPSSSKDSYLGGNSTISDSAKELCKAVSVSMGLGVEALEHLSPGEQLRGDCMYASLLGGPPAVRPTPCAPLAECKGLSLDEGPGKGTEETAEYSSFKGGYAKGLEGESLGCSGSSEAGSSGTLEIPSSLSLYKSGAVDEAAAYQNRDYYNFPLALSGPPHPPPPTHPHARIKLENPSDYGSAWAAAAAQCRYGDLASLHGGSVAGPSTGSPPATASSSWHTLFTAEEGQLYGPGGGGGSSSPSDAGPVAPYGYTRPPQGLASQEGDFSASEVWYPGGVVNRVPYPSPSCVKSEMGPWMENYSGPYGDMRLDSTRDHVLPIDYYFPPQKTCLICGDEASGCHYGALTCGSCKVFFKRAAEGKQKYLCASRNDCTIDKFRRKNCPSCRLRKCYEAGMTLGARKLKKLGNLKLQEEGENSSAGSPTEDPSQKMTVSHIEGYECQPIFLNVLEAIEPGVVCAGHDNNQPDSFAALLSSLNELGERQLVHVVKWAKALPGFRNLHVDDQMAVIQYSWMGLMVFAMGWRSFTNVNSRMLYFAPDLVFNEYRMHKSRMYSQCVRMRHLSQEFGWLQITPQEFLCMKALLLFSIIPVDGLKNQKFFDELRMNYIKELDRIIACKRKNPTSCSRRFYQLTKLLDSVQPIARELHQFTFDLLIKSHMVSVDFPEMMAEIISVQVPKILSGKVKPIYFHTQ

outcome, inactive:
C[C@]12CC[C@@H]3c4ccc(O)cc4CC[C@H]3[C@@H]1CCC2=O
CCCCOC(=O)c1ccc(O)cc1
O=c1c(-c2ccc(O)cc2)coc2cc(O)cc(O)c12

AC50, active:
CN(C)c1ccc(C(=C2C=CC(=[N+](C)C)C=C2)c2ccc(N(C)C)cc2)cc1 6.51 µM
NCc1cccc(C2CCN(C(=O)c3ccc(C#Cc4ccccc4F)o3)CC2)c1 15.4 µM

target: guinea pig Sigma Receptor, Non-selective Binding, SIGMAR1 (gene 100135589) (UniProt Q60492); assay: NVS_OR_gSIGMA_NonSelective: NovaScreen (NVS) Nuclear Receptor Binding Assay for guinea pig Sigma Receptor, Non-selective Binding (AID 2283367)
Summary of the method: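 Membranes from guinea pig brain incubated with radioligand and test chemical for 1 h, then filtered and scintillation-counted. Duplicate primary testing at 25 uM, with concentration-series follow-up for actives.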

Sequence of guinea pig Sigma Receptor, Non-selective Binding, SIGMAR1 (gene 100135589) (Q60492 whole entry, looked up): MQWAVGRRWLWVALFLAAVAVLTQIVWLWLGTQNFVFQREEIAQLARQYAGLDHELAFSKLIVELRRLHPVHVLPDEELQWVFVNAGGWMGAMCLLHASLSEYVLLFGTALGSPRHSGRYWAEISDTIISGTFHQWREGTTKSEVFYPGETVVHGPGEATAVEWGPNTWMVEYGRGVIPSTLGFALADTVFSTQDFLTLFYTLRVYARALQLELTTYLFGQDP

AC50, active:
O=C1CCC(C2CCCCC2)CC1 25 µM
CCN(CC)C(=O)c1cc(S(=O)(=O)Cc2ccccc2)c(N2CCC(c3ccccc3)CC2)cc1N(CC)CCN(C)C 6.21 µM
CN(C)c1ccc(C(=C2C=CC(=[N+](C)C)C=C2)c2ccc(N(C)C)cc2)cc1 14.8 µM
Clc1cc(Cl)c2c(c1)N=C1CCCCCN1C2 0.542 µM
CCCCOC(=O)c1ccc(O)cc1 4.2 µM
NCc1cccc(C2CCN(C(=O)c3ccc(C#Cc4ccccc4F)o3)CC2)c1 13.2 µM
